For 101 molecules, activity change, negative = inhibition and Potency results are on record in PubChem BioAssay AID886 (National Center for Advancing Translational Sciences (NCATS), 2007).

Where “and” joins values, the source holds several entries; their conditions need not be identical. Equal values may be shown once. The whole screen tested about 73,000 compounds, of which about 2,500 (3.4%) were called active. A call without a number means that no potency is given here. Not shown: some 7% with an inconclusive outcome. This excerpt belongs to a sample that is enriched for actives. Unmarked numbers belong to inactive results. The call rests on the fitted dose curve; in most records, active means well fitted inhibition curve with a large enough effect; inconclusive means small, poorly fitted or top-dose-only effect; inactive means no such curve, though single readings can be large or run the other way.
Potency means the concentration at half of the fitted maximal effect.

3-hydroxyacyl-CoA dehydrogenase type-2 (Homo sapiens), sequence (Q99714 whole entry, looked up): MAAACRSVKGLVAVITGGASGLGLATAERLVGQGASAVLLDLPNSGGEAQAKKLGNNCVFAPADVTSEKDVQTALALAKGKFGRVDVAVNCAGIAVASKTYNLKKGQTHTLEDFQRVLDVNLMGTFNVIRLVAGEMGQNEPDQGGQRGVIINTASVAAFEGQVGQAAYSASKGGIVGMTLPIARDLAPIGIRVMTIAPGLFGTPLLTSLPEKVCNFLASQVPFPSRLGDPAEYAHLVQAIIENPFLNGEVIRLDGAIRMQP
3-hydroxyacyl-CoA dehydrogenase type-2 (Homo sapiens), sequence (Q99714 whole entry, looked up): as above

This experiment has as its target 3-hydroxyacyl-CoA dehydrogenase type-2 (Homo sapiens) (UniProt Q99714). In words: qHTS Assay for Inhibitors of HADH2 (Hydroxyacyl-Coenzyme A Dehydrogenase, Type II). Further: nearly all actives have a fitted effect of over 60% in size. To be noted: recombinant HADH2, NADH fluorescence, beta-hydroxybutyryl-CoA; series mostly up to 57.1 µM. Put shortly:
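Buffer 100 mM Tris-HCl pH 9.0/0.01% Tween-20; HADH2 20 nM; NAD+ 1 mM; beta-hydroxybutyryl-CoA 90 uM (all final). 15 min cpd preincubation, RT.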
As to `c1ccc2sc(SCCSc3nc4ccccc4s3)nc2c1`, the activity change, negative = inhibition is 16.5% [at 11.4 µM].

Take `COC(=O)[C@H]1C[C@@H]1[C@H](NC(=O)Oc1ccc(F)cc1)c1ccccc1`: the Potency result is “inactive”.

Consider `CCCCC/C=C/C=C/C=O`, for which the Potency result was “inactive”.

Take `Cc1cc(C)c2c(n1)nn1c(N3CCN(c4cccc(Cl)c4)CC3)cc(C)nc21`: the Potency result was “inactive”. Regarding `CCCC(=O)Nc1cccc(-c2cn3ccsc3n2)c1`, the Potency entry was “inactive”. As for `Cc1cccn2c(=O)c3cc(C#N)c(=O)n(CCCN4CCOCC4)c3nc12`, the Potency was 31.6 µM (active). As for `Cc1ccc(-n2ncc3c2ncn2nc(-c4ccco4)nc32)c(C)c1`, the Potency entry is “inactive”.

`CCCc1[nH]nc2c1C(c1ccc(Br)s1)C(C#N)=C(N)O2` (stereo unspecified): the Potency was 10 µM (active). Consider `CC(C)[C@H](CO)Nc1nc(Nc2cc(N)cc(Cl)c2)c2ncn(C(C)C)c2n1`, for which the Potency result is “inactive”. With `COc1ccc2c(=O)cc(-c3ccccc3)oc2c1O`, the Potency entry is “inactive”. Turning to `CCN(CC)c1ccc2oc(=O)c(C)nc2c1`, the Potency was 3.98 µM (active). Turning to `N#Cc1ccccc1-n1c(N)c(C(=O)N2CCCC2)sc1=S`, the Potency was 2.51 µM (active).

Turning to `CC(C)NC[C@H](O)c1ccc2ccccc2c1`, the Potency entry was “inactive”. Still for that read-out and setting: then `Fc1ccc(-c2nnc(CSc3nnc(-c4ccc5c(c4)OCO5)o3)o2)cc1`, with “inactive”; and `CCC[C@H]1C(=O)N2C(N(C)C)=Nc3ccc(C)cc3N2C1=O`, with “inactive”; and `CCCN(C/C=C\I)[C@@H]1CCc2cccc(O)c2C1`, with “inactive”. On the same count and under the same terms, then `COc1ccc(-n2ncc3c(N4CCc5ccccc54)ncnc32)cc1`, with 31.6 µM (active); and `COc1c(C)c2c(c(O)c1C/C=C(\C)CCC(=O)O)C(=O)OC2`, with “inactive”. Turning to `CCN(Cc1ccncc1)C(=O)[C@@H](CO)c1ccccc1`, the Potency entry was “inactive”. On to `O=c1oc2cc(O)ccc2cc1-c1ccc(F)cc1`, for which the Potency entry is “inactive”. For `Cc1cccn2c(=O)c3cc(C(=O)N4COCC4(C)C)n(C)c3nc12`, the Potency is 25.1 µM (active). Take `CCOC(=O)c1sc(=S)n2c1[nH]c(=O)c1ccc(C(=O)OC)cc12`: the Potency is 1 µM (active).

`O=C(O)c1ccc(Cl)c(S(=O)(=O)Nc2ccccc2Cl)c1`: the Potency result is “inactive”.

For the molecule `CS(=O)(=O)N1CCC2(CC1)CN(Cc1ccccc1)C2`, the Potency entry was “inactive”. For the molecule `CN1CCN2c3ccccc3Cc3ccccc3[C@@H]2C1`, the Potency entry is “inactive”. Still for that read-out and setting: then `Cc1ccc(-c2nn(CC(C)(C)C)c3ncnc(N)c23)cc1`, with “inactive”; and `COC(=O)[C@@]1(Cc2ccccc2)[C@H]2c3cc(C(=O)N4CCCC4)n(Cc4ccc(C)o4)c3C[C@H]2CN1C(=O)c1ccccc1`, with “inactive”; and `Cc1nc2c(c(=O)n1Cc1ccco1)c1nc3ccccc3nc1n2Cc1ccccc1`, with 25.1 µM (active). In the case of `COc1ccccc1-c1nc(NCc2cccs2)c2ccccc2n1`, the Potency result is “inactive”. Same read-out and setting: then `COc1cccc(C(=O)c2cc3ccc(O)cc3oc2=O)c1`, with “inactive”; and `O=C(O)C1=CCCN(CCON=C(c2ccccc2)c2ccccc2)C1`, with “inactive”; and `O=C(Nc1cccc(F)c1)N1CC2(CCN(C(=O)c3csnn3)CC2)C1`, with “inactive”.

`O=C(NCc1ccccn1)c1cc2ccccc2oc1=O`: the Potency result is “inactive”. `COc1ccc(-c2nnc(SCC(=O)c3cccs3)o2)c(OC)c1`: the Potency entry was “inactive”.

With `CCOC(=O)c1cc(-c2nnc(-c3cc(OC)c(OC)c(OC)c3)o2)c(C)nc1C`, the Potency is 5.01 µM (active).

As to `CCOc1ccccc1C1C(C(=O)OC)=CN(C)C=C1C(=O)OC`, the Potency was 31.6 µM (active).

In the case of `O=S(=O)(O)c1ccc(O)c2ncccc12.O=S(=O)(O)c1ccc(O)c2ncccc12.[Zn]`, the activity change, negative = inhibition was -19.7% [at 11.4 µM]. The same measure, in the same setting: the value for `CO/N=C\[C@@H](C)[C@H](OCc1ccccc1)C(C)C` was 2.33% [at 11.4 µM]. As to `Cc1ccc2nc(CC(=O)c3ccc4ccccc4c3)c(=O)[nH]c2c1`, the activity change, negative = inhibition is 11.5% [at 11.4 µM]. For `Cc1cccc(C(=O)O)c1`, the Potency result is “inactive”. Take `COC(=O)N1CCC[C@@]2(CCN(C(=O)NC(C)C)C2)C1`: the Potency result is “inactive”. `N#CC1=C(N)Oc2cc(O)ccc2C1C1CCCCC1` (stereo unspecified): the Potency entry is “inactive”. `CC(N)=NCc1cccc(CN)c1`: the Potency entry is “inactive”. The same measure, in the same setting: the value for `CCCC[C@@H]1C[C@H]1C(NC(=O)c1ccco1)c1ccc(C(=O)OC)cc1` (stereo partly specified) was “inactive”. Consider `Cn1c(C(=O)N2CCC(C(N)=O)CC2)cc2c(=O)n(C)c3ccccc3c21`, for which the Potency result is “inactive”. On the same count and under the same terms, then `CCOC(=O)c1[nH]c2ccc(OC)cc2c1NC(=O)N1CCOCC1`, with 25.1 µM (active); and `O=C(CN1C(=O)CCS(=O)(=O)c2ccccc21)NCc1ccc(F)cc1`, with “inactive”; and `COc1ccc(-c2cc3ccc(OCc4nn[nH]n4)cc3oc2=O)cc1`, with 3.16 µM (active). Same read-out and setting: then `O=S(=O)(O)CCN1CCOCC1`, with “inactive”; and `COc1ccc(CNc2ncnc3ccc(-c4cccnc4)cc23)c(OC)c1`, with “inactive”. Same read-out and setting: the value for `CN1CCN(c2ncc3nc(-c4ccc(Cl)cc4)c(=O)n(-c4ccccc4)c3n2)CC1` was “inactive”; that for `CC(C)C[C@@H](CC(=O)N[C@@H](CCC(=O)O)CC(=O)O)NC(=O)[C@@H]1CCCC[C@H]1NC(=O)C[C@@H](NC(=O)C[C@H](Cc1c[nH]c2ccccc12)NC(=O)[C@@H]1CCCC[C@H]1N)C(C)C` was “inactive”; that for `CC(=O)OCCC(C)C` was “inactive”. Take `Nc1ccccc1N`: the Potency entry is “inactive”. On to `COC(=O)[C@@]1(Cc2ccc(OC)cc2)[C@H]2c3cc(C(=O)N4CCCC4)n(Cc4ccc(OC(F)(F)F)cc4)c3C[C@H]2CN1C(=O)c1ccccc1`, for which the Potency entry is “inactive”.

For `O=C1NC(=O)[C@@](Cc2ccccc2)(c2cccnc2)N1`, the activity change, negative = inhibition is 1.4% [at 11.4 µM]. `C[C@@H](c1ccccc1)N1C(=O)[C@H]2[C@H]3[C@H](O)[C@H](O)C/C(=N/OC[C@@H](O)COCc4ccco4)[C@@H]3CC[C@@H]2C1=O`: the activity change, negative = inhibition was 7.28% [at 11.4 µM]. Turning to `CCC(=O)Nc1sc(C(=O)N2CCCCC2)c(C)c1C#N`, the Potency entry was “inactive”.

Take `CCCn1c(=NC(C)=O)c(C(=O)OCC)cc2c(=O)n3ccccc3nc21`: the Potency is 31.6 µM (active).

In the case of `N#Cc1cc2[nH]c(=O)c(=O)[nH]c2cc1[N+](=O)[O-]`, the Potency entry was “inactive”. Still for that read-out and setting: then `Cc1cccc(-n2c(N)c(C(=O)N3CCN(C)CC3)sc2=S)c1`, with 0.631 µM (active). Turning to `CC(C)[C@@H](CC(=O)N[C@@H]1CCNC[C@H]1C(=O)N[C@H](CC(=O)N[C@@H](CCC(=O)O)CC(=O)O)Cc1ccccc1)NC(=O)C[C@H](CO)NC(=O)[C@@H]1CNCC[C@H]1N`, the Potency result is “inactive”. Still for that read-out and setting: then `Cc1cc2nc3c(=O)[nH]c(=O)nc-3n(C[C@H](O)[C@H](O)[C@H](O)CO)c2cc1C`, with “inactive”; and `C=CC(=O)OCCOCCOCCOCCOC(=O)C=C`, with “inactive”; and `FC(F)(F)c1cc(-c2ccco2)nc(N2CCOCC2)n1`, with “inactive”. `CC(=O)c1c(N2CCOCC2)nc(=S)n(-c2cc(C)ccc2C)c1C`: the Potency entry is “inactive”.

For the molecule `CC(=O)OCC1OC(C#CCCCc2ccccc2)C=CC1OC(C)=O` (stereo unspecified), the activity change, negative = inhibition was -21.4% [at 11.4 µM] and -18.3% [at 11.4 µM]. Regarding `C[C@]1(C(=O)NCCc2c[nH]c3ccccc23)C=C[C@@H](Cc2ccccc2)N1C(=O)c1ccccc1`, the Potency result is “inactive”. On to `Cc1c(C(=O)N2CCOCC2)[nH]c2ccc(OCc3ccccc3)cc12`, for which the Potency entry is “inactive”. On to `O=C(O)CC(C(=O)O)C(CC(=O)O)C(=O)O` (stereo unspecified), for which the Potency result is “inactive”.

As to `Cc1nc2nc(SCC(=O)NCc3ccco3)nn2c(C)c1Cc1ccccc1`, the Potency entry is “inactive”. As to `CC(=O)Nc1ccc(-c2cn3cccnc3n2)cc1`, the Potency was 15.8 µM (active). On to `CCCc1[nH]nc2c1C(c1ccc(OC)c(Cn3nc(C)c(Br)c3C)c1)C(C#N)=C(N)O2` (stereo unspecified), for which the Potency entry was “inactive”. Regarding `O=C(CN1CCOCC1)Nc1cc(Cl)ccc1Cl`, the Potency result was “inactive”. Still for that read-out and setting: the value for `Cn1c(-c2ccco2)nc2cc3ccccc3cc21` was 31.6 µM (active); that for `CC/C=C/C/C=C/C/C=C/CCCCCCCC(=O)OCC` was “inactive”.

`NC(=O)CSC1=Nc2ccccc2C2=NC(CCC(=O)NCc3ccc(F)cc3)C(=O)N12` (stereo unspecified): the Potency is 31.6 µM (active). The same measure, in the same setting: then `O=C(NCc1ccccn1)c1c(O)c2c([nH]c1=O)CCCC2`, with “inactive”; and `COc1ccc(Oc2ncc3nc(-c4ccc(F)cc4)c(=O)n(C)c3n2)cc1`, with “inactive”. Consider `CCC[C@@H]1C[C@@]1(CCC)C(NS(=O)(=O)c1cccc2cccnc12)c1ccc(Cl)cc1` (stereo partly specified), for which the Potency result was “inactive”. Still for that read-out and setting: then `Oc1ccc(-c2csc(Nc3cccnc3)n2)cc1`, with “inactive”; and `Cc1cc(C(F)(F)F)nn1-c1nc(-c2ccco2)cc(C(F)(F)F)n1`, with “inactive”; and `CS(=O)(=O)N1CCN(C(=O)c2cc3ccccc3oc2=O)CC1`, with “inactive”. Turning to `CC[C@@H]1Cc2cc(O)ccc2C2=C1c1ccc(O)cc1C[C@H]2CC`, the Potency was 25.1 µM (active). On the same count and under the same terms, the value for `C/C=C/C=C/C(=O)O` was “inactive”; that for `CC(C)C1N=C2c3ccccc3N=C(SCC(=O)c3ccc(O)c(O)c3)N2C1=O` (stereo unspecified) was “inactive”. The same measure, in the same setting: the value for `Cc1nc2cnc(N3CCN(C)CC3)nc2n(CCC#N)c1=O` was “inactive”; that for `COC(=O)c1ccc2c(=O)n(CC3CCCO3)c(=S)[nH]c2c1` (stereo unspecified) was “inactive”; that for `C[C@@H]1O[C@@H](O[C@@H]2[C@@H](O)[C@H](OCCc3ccc(O)c(O)c3)O[C@H](CO[C@@H]3O[C@H](CO)[C@@H](O)[C@H](O)[C@H]3O)[C@H]2OC(=O)/C=C/c2ccc(O)c(O)c2)[C@H](O)[C@H](O)[C@H]1O` was 0.1 µM (active). Turning to `O=c1c(-c2cc(F)cc(F)c2)nc2cnc(Oc3ccccc3)nc2n1C[C@H]1CCCO1`, the Potency result is “inactive”. In the case of `Cc1cccc(-n2c(N)cc(=O)nc2SC(C)C(=O)NC2CCCCC2)c1` (stereo unspecified), the Potency result was “inactive”.

`CCN1CCCC1CNC(=O)c1cc2c(=O)n(C)c3ccccc3c2n1C` (stereo unspecified): the Potency was 31.6 µM (active). The same measure, in the same setting: then `Cn1c(C(=O)NCCc2ccsc2)cc2c(=O)n(C)c3ccccc3c21`, with “inactive”.

Take `Cc1ccc(NC(=O)c2cccc(N(C)C)c2)cc1NC(=O)c1ccc(O)cc1`: the Potency result is “inactive”. The same measure, in the same setting: the value for `Cc1c2c(nc3ccccc13)-c1cccc(=O)n1C2` was “inactive”; that for `COC(=O)[C@@H]1[C@H]2C[C@H]3c4[nH]c5cc(OC)ccc5c4CCN3C[C@@H]2C[C@@H](OC(=O)c2cc(OC)c(OC)c(OC)c2)[C@@H]1OC` was “inactive”.

`c1cncc(CNc2ccnc(-c3ccc4c(c3)OCO4)n2)c1`: the Potency was 25.1 µM (active). On the same count and under the same terms, then `Cc1nnc(SCc2ccc(C(=O)c3ccc(Cl)cc3)o2)n1-c1ccccc1`, with “inactive”; and `C[C@H](CCC(=O)NCC(=O)O)[C@H]1CC[C@H]2[C@H]3[C@@H](C[C@@H](O)[C@]12C)[C@]1(C)CC[C@H](O)C[C@@H]1C[C@@H]3O`, with “inactive”. Regarding `O=C1C(c2ccccn2)=[N+]([O-])c2ccccc21`, the Potency entry was “inactive”.

On to `O=C(NCc1ccco1)c1nc2ncccn2n1`, for which the Potency result was “inactive”.
